Counter-ions that a name gives are not always drawn. Where only a bound is given, the exact number is not on record here.

This assay relates to thyroid hormone receptor (endogenous TRα and TRβ). Set-up: species or system GH3-TRE-Luc (rat pituitary); GH3-TRE-Luc luciferase reporter, antagonist mode against 1 nM T3, loss of signal, qHTS. As to conditions: read-out: Average AC50 (uM) GH3-TRE-Antag, antagonist mode, 1 nM T3, no GH3 cytotoxicity hit.
Usually AC50 stands for the concentration at which the activity in the assay is half-maximal. Take `CCCCC(CC)COC(=O)C(C#N)=C(c1ccccc1)c1ccccc1` (stereo not shown) [2-Ethylhexyl-2-cyano-3,3-diphenylacrylate]: the AC50 turned out to be 31 µM.
On to `CC1(C)C(C=C(Cl)Cl)[C@@H]1C(=O)O[C@@H](C#N)c1ccc(F)c(Oc2ccccc2)c1` (stereo partly shown) [Cyfluthrin], for which the AC50 was found to be 39.9 µM.
`CCCCCCCCCCCCCOS(=O)(=O)O` [Sodium tridecyl sulfate]: the AC50 is 67.6 µM.
Under `COc1cc(CNC(=O)CCCC/C=C/C(C)C)ccc1O` [Capsaicin] stands 34.4 µM; under `CNC(=O)c1ccccc1Sc1ccc2c(/C=C/c3ccccn3)n[nH]c2c1` [Axitinib], 0.777 µM.
Under `COC1=CC(=O)O[C@@H](/C=C/c2ccc3c(c2)OCO3)C1` [Methysticin] stands 0.0476 µM; under `CCN(CC)C(=O)C(C)Oc1cccc2ccccc12` (stereo not shown) [Napropamide], 74.1 µM; under `O=C(O)[C@@H]1[C@H](C(=O)O)[C@H]2CC[C@@H]1O2` [Endothal], 77.2 µM.
Under `C#C[C@]1(O)CC[C@H]2[C@@H]3CCC4=C(CCC(=O)C4)[C@H]3CC[C@@]21C` [Norethynodrel] stands 16.4 µM.
Regarding `C[C@]12C[C@H](O)[C@H]3[C@@H](CCC4=CC(=O)CC[C@@]43C)[C@@H]1CC[C@@H]2C(=O)CO` [Corticosterone], the AC50 was above 50 µM.
For `C[C@]12CC[C@@H]3c4ccc(O)cc4CC[C@H]3[C@@H]1CC[C@H]2O` [17alpha-Estradiol], the AC50 was determined as 27 µM.
Take `OCC#CCO` [2-Butyne-1,4-diol]: the AC50 is 58.8 µM.
`O=C(Nc1ccccc1)c1ccccc1O` [Salicylanilide]: the AC50 came out at 48.9 µM.

Source of the values: article PMC6792352, “Limited Chemical Structural Diversity Found to Modulate Thyroid Hormone Receptor in the Tox21 Chemical Library” (Environmental Health Perspectives, 2019).
